High-throughput results as filed in PubChem.
Only some compounds are listed: those with a hit (about 5.6% of all), similar ones and a draw of the others.
Gal4-VP16 FLuc: Gal4-VP16 reporter inhibition counter-screen. Drosophila S2 Gal4-VP16 UAS-luciferase, luminescence, 20 h. Potency, µM (top dose mostly 53.6 µM), without a hit: top-dose activity, negative = inhibition, hits mostly inhibitors. actives 3.5% (n = 310,000). AID 2546;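 note: Gal4-VP16 expression switched on by copper sulfate through the metallothionein promoter; potency is the fitted concentration of half-maximal effect; nearly all actives have a fitted effect of over 50% in size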
CtBP-E1A inh: blocks the CtBP interaction with E1A | AlphaScreen GST-E1A/His-CtBP binding, 1536-well; stronger effect = lower value | activity change, % (concentration not given with the values) | actives 0.49% (n = 340,000) | AID 651724; in the data active = activity change below about -65%; inconclusive = mostly about -30% to -63%
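Steps: dispense buffer (Tris pH 8.0, NaCl 300 mM, TCEP 1 mM, BSA, Tween 20); add 5X protein mix (GST-E1A, His-CtBP, 125 nM each); pin 23 nL compound; 2 h at 37 °C, dark; add 5X beads (50 ug/mL); 1 h; read.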
RORg inh: ROR gamma (mouse) transcription inhibition. P51450. Drosophila S2 Gal4-RORgamma UAS-luciferase reporter, 20 h. Potency, µM (series often up to 53.6 µM), for inactives: top-dose activity change, negative = inhibition, hits mostly inhibitors. actives 5.4% (n = 310,000). AID 2551; note: potency is the fitted concentration of half-maximal effect; nearly all actives have a fitted effect of over 60% in size
Target sequence (P51450 whole entry, looked up, the tested form may be a part): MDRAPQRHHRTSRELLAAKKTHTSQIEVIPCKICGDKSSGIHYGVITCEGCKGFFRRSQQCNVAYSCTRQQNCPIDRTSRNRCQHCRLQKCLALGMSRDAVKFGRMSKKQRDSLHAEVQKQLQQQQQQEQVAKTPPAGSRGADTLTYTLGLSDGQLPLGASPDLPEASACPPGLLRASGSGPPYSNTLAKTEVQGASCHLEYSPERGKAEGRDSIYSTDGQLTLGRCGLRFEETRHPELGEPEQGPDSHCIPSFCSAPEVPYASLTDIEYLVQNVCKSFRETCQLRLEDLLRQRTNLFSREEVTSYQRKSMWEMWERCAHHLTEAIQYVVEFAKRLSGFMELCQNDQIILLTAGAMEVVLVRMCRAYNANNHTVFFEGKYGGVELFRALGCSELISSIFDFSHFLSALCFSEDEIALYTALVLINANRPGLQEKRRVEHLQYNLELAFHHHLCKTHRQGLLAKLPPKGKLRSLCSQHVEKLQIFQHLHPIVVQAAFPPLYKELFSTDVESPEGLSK
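Stably transfected Drosophila Schneider cells are the test system, with ROR gamma fused to Gal4 and luciferase under UAS control; luminescence is read after 20 hr of 700 uM copper sulfate induction at ambient temperature.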
Six1-Eya2 inh: Six1/Eya2 interaction inhibition. Q15475+O00167. activity change, % (no concentration beside the values). actives 0.56% (n = 360,000). AlphaScreen GST-Six1/His-Eya2 binding, biochemical; stronger effect = lower value. AID 651725; in the data active = activity change below about -65%; inconclusive = mostly about -30% to -63%
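AlphaScreen with GST-Six1 and His-Eya2 (5X mix: 250 nM and 500 nM), glutathione donor and nickel acceptor beads; buffer 50 mM Tris pH 8.0, 300 mM NaCl, 1 mM TCEP; 1 h at 37 C in the dark.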
PKM2 activator: increases activity of human pyruvate kinase M2. actives 0.34% (n = 260,000). Potency, µM (series often up to 57.5 µM), for inactives: at the highest dose activation, actives largely listed as activators. purified PKM2, Kinase-Glo ATP luminescence, activation; response scale: 0% is enzyme alone, no compound. AID 1631; note: potency is the fitted concentration of half-maximal effect; nearly all actives have a fitted effect of over 55% in size
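hPK-M2, >95% pure; 0.1 mM ADP / 0.5 mM PEP final; imidazole pH7.2 buffer w/ 7 mM MgCl2, 50 mM KCl; 1 h RT; Kinase-Glo lum. Intermediate enzyme activity for dual inhibitor/activator qHTS.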
The depositor's hits bear a star; [ ] = another dose, or the depositor's remark. Unless noted, calls come from the whole dose curve; as a rule, active = well fitted curve in the direction sought with a large enough effect; inconclusive = small, poorly fitted or top-dose-only effect, or another doubt; inactive = no such curve, though single readings can be large; an effect the other way counts as inactive or inconclusive. % is set by controls: 0 for no effect and ±100 for the full control effect.

How did Cc1cc2nc(-c3ccccc3)cc(=O)n2[nH]1 do in these assays?
Gal4-VP16 FLuc: inconclusive; CtBP-E1A inh: 1; RORg inh: 13µM*; Six1-Eya2 inh: -4; PKM2 activator: -1%

Results for CCOc1ccc(N(Cc2ccc(C(=O)O)cc2)S(=O)(=O)c2ccc(C)cc2)cc1 ?
Gal4-VP16 FLuc: -8%; CtBP-E1A inh: -1; RORg inh: 33%; Six1-Eya2 inh: 11; PKM2 activator: 2%[11.5 µM]

How did C=CCNC(=S)NNC(=O)COc1ccc2cc(Br)ccc2c1 do in these assays?
Gal4-VP16 FLuc: inconclusive; CtBP-E1A inh: -19; RORg inh: 3.2µM*; Six1-Eya2 inh: -3; PKM2 activator: 0%

Results for CC(C)OC(=O)CSc1ncnc2c1cnn2Cc1ccccc1 ?
Gal4-VP16 FLuc: 4%; CtBP-E1A inh: 13; RORg inh: 1%[10 µM]; Six1-Eya2 inh: 7; PKM2 activator: 26%

Results for COc1ccc(C(NC(C)=O)c2cc(Cl)c3cccnc3c2O)cc1OC (stereo not drawn) ?
Gal4-VP16 FLuc: -25%; CtBP-E1A inh: inconclusive; RORg inh: 4µM*; Six1-Eya2 inh: inconclusive; PKM2 activator: -3%

Results for CCOC(=O)c1ccccc1NC(=S)N1CCC(C)CC1 ?
Gal4-VP16 FLuc: inconclusive; CtBP-E1A inh: 5; RORg inh: 13µM*; Six1-Eya2 inh: 4; PKM2 activator: -1%

What do the screens show for `COc1ccc(CCNC(=O)c2ccc(OC)c(OC)c2)cc1OC`?
Gal4-VP16 FLuc: 16%; CtBP-E1A inh: -24; RORg inh: -8%; Six1-Eya2 inh: -10; PKM2 activator: 0%

How did CCn1c(-c2ccc3ncccc3c2)n[nH]c1=S do in these assays?
Gal4-VP16 FLuc: inconclusive; CtBP-E1A inh: 0; RORg inh: 11µM*; Six1-Eya2 inh: 1; PKM2 activator: 1%

What do the screens show for `Cc1cccc(NC(=S)NCc2cccs2)c1`?
Gal4-VP16 FLuc: inconclusive; CtBP-E1A inh: -11; RORg inh: 6.3µM*; Six1-Eya2 inh: -4; PKM2 activator: -1%

What do the screens show for `Cc1nc2c(ccc3nc(NC(=O)C(c4ccccc4)c4ccccc4)sc32)s1`?
Gal4-VP16 FLuc: 5µM*; CtBP-E1A inh: 22; RORg inh: inconclusive; Six1-Eya2 inh: 8; PKM2 activator: 3%

What do the screens show for `O=C1N/C(=C/c2ccc(N3CCCC3)cc2)C(=O)N1c1ccccc1`?
Gal4-VP16 FLuc: -13%; CtBP-E1A inh: 18; RORg inh: 3%; Six1-Eya2 inh: 3; PKM2 activator: -1%

How did CN(CC(=O)Nc1cccc(F)c1)CC(=O)Nc1ccccc1Oc1ccccc1 do in these assays?
Gal4-VP16 FLuc: 0%; RORg inh: 37%; Six1-Eya2 inh: 1

How did CCOc1ccc(NC(=S)NCc2cccnc2)cc1 do in these assays?
Gal4-VP16 FLuc: 14%; CtBP-E1A inh: 1; RORg inh: -14%; Six1-Eya2 inh: 2; PKM2 activator: 0%

How did CC1(C)CC(=O)C(C(C2=C(O)CC(C)(C)CC2=O)c2ccc(O)c([N+](=O)[O-])c2)=C(O)C1 do in these assays?
Gal4-VP16 FLuc: -6%; CtBP-E1A inh: -3; RORg inh: 8%; Six1-Eya2 inh: -7; PKM2 activator: 15%

What do the screens show for `Cn1c(=N)n(CC(=O)O)c2ccccc21`?
Gal4-VP16 FLuc: -8%; CtBP-E1A inh: 0; RORg inh: 1%; Six1-Eya2 inh: 31; PKM2 activator: -17%

How did CC(C)(C)Nc1nc(C#N)nc(Nc2ccccc2)n1 do in these assays?
Gal4-VP16 FLuc: 3%

What do the screens show for `COc1cc(SC)ccc1C(=O)Nc1ccccn1`?
Gal4-VP16 FLuc: 10µM*; CtBP-E1A inh: -2; RORg inh: 8.9µM*; Six1-Eya2 inh: -1; PKM2 activator: -10%

Results for Oc1c(Cl)cccc1C=Nc1cc(C(F)(F)F)ccc1N1CCCC1 ?
Gal4-VP16 FLuc: inconclusive; CtBP-E1A inh: -15; RORg inh: 11µM*; Six1-Eya2 inh: -15; PKM2 activator: -1%

Results for Cc1ccccc1OCc1nc2ccccc2c(=O)n1/N=C/c1c[nH]c2ccccc12 ?
Gal4-VP16 FLuc: -19%; CtBP-E1A inh: 5; RORg inh: inconclusive; Six1-Eya2 inh: -2; PKM2 activator: -2%

What do the screens show for `O=C(N/N=C\C=C\c1ccc2c(c1)OCO2)c1ccc(F)cc1`?
Gal4-VP16 FLuc: 5.6µM*; CtBP-E1A inh: 2; RORg inh: 2.2µM*; Six1-Eya2 inh: -4; PKM2 activator: -11%

How did Cc1cccc(-c2nsc(SCC(=O)N3CCCC3)n2)c1 do in these assays?
Gal4-VP16 FLuc: inconclusive; CtBP-E1A inh: -9; RORg inh: 7.1µM*; Six1-Eya2 inh: 0; PKM2 activator: -11%

Results for COc1cc(NC(C)=O)c2ncccc2c1NC(C)=O ?
Gal4-VP16 FLuc: -7%; RORg inh: -21%; Six1-Eya2 inh: 1; PKM2 activator: 11%

What do the screens show for `Cc1cccnc1NC(=S)NC(=O)c1cncc(Br)c1`?
Gal4-VP16 FLuc: inconclusive; CtBP-E1A inh: -1; RORg inh: 5µM*; Six1-Eya2 inh: 1; PKM2 activator: -6%

What do the screens show for `CC1=NN(Cc2c(C)nn(Cc3ccccc3)c2C)C(C)(C)C1`?
Gal4-VP16 FLuc: 9%; CtBP-E1A inh: 1; RORg inh: 13µM*; Six1-Eya2 inh: -6; PKM2 activator: 13%

Results for Cc1cc(C(=O)COC(=O)c2ccc(O)cc2)c(C)n1CC1CCCO1 (stereo not drawn) ?
Gal4-VP16 FLuc: -21%; CtBP-E1A inh: 4; RORg inh: 7.1µM*; Six1-Eya2 inh: -5; PKM2 activator: -12%

Results for Cc1ccc(SCC(=O)OCc2csc(CC(=O)Nc3ccccc3C)n2)cc1C ?
CtBP-E1A inh: 0; Six1-Eya2 inh: 9

How did CC1CCC/C(=N/Nc2nc3ccccc3s2)C1 (stereo not drawn) do in these assays?
Gal4-VP16 FLuc: inconclusive; CtBP-E1A inh: 1; RORg inh: 6.3µM*; Six1-Eya2 inh: -9; PKM2 activator: 4%

Results for CC(=O)N1CC(=O)N=C1SCC(=O)Nc1nc(-c2ccccc2)c(-c2ccccc2)s1 ?
Gal4-VP16 FLuc: 7.9µM*; CtBP-E1A inh: -30; RORg inh: 7.1µM*; Six1-Eya2 inh: -22; PKM2 activator: 7%

What do the screens show for `Cc1cccc(NC(=O)Nc2ccccc2[N+](=O)[O-])n1`?
Gal4-VP16 FLuc: 5%; CtBP-E1A inh: 1; RORg inh: 43%; Six1-Eya2 inh: -1
